# Source: PubChem BioAssay (NCI)
# Compounds without any hit were thinned out: in the full panel of roughly 79,000, 15% have a hit. Unmarked numbers belong to inactive results. Active and inactive are the calls of the source. No stated cut-off is given here; in the data, active means growth inhibition above about 70%; inactive means the rest.
# Key:
# [1] = NCI Yeast Anticancer Drug Screen. Data for the rad50 strain (AID 155);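 further: 0% = growth of vehicle-only cultures of the same strain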; settings: S. cerevisiae rad50 strain growth inhibition, hits give high values
# Outline: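 Readout: growth inhibition relative to vehicle-treated cultures. Compound exposure was carried out in a genetically defined yeast strain deficient in DNA damage repair.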
# [2] = NCI Yeast Anticancer Drug Screen. Data for the mec2-1 strain (AID 157); settings: S. cerevisiae mec2-1 strain, hits give high values
# Outline: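 Vehicle-treated cultures served as reference for growth inhibition of compound-exposed mec2-1 yeast.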
# [3] = NCI Yeast Anticancer Drug Screen. Data for the sgs1 mgt1 strain (AID 161);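 further: 0% = growth of cultures given vehicle only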; settings: S. cerevisiae sgs1 mgt1 strain, hits give high values
# Outline: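 Inhibition of yeast growth, normalised to vehicle-treated controls, is reported for a strain bearing genetic alterations in DNA damage repair.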
# [4] = NCI Yeast Anticancer Drug Screen. Data for the cln2 rad14 strain (AID 165);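 further: 0% = growth equal to vehicle treated cultures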; settings: S. cerevisiae cln2 rad14 strain, hits give high values
# Outline: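 Each compound was tested on cln2 rad14 yeast. Inhibition of growth was calculated against vehicle-exposed controls.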
# [5] = NCI Yeast Anticancer Drug Screen. Data for the bub3 strain (AID 167); settings: S. cerevisiae bub3 mutant strain, hits give high values
# Outline: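 Readout: yeast growth inhibition, expressed relative to vehicle-only wells. The test organism is a mutant strain from a panel with lesions in DNA repair or checkpoint genes.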
# [6] = NCI Yeast Anticancer Drug Screen. Data for the mlh1 rad18 strain (AID 175); settings: S. cerevisiae mlh1 rad18 strain growth inhibition, hits give high values
# Outline: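 Vehicle-treated cultures served as the reference for growth inhibition in a yeast strain carrying DNA damage repair alterations exposed to each compound.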
# [7] = at 5.0 µM (retest, dose inferred, filed as 0.5)
# [8] = at 50.0 µM (retest, dose inferred, filed as 5.0)
Structure (SMILES),"growth inhibition [1, 7]","growth inhibition [1, 8]",growth inhibition ([1]; at 50.0 µM),"growth inhibition [2, 7]","growth inhibition [2, 8]",growth inhibition ([2]; at 50.0 µM),"growth inhibition [3, 7]","growth inhibition [3, 8]",growth inhibition ([3]; at 50.0 µM),"growth inhibition [4, 7]","growth inhibition [4, 8]",growth inhibition ([4]; at 50.0 µM),"growth inhibition [5, 7]","growth inhibition [5, 8]",growth inhibition ([5]; at 50.0 µM),"growth inhibition [6, 7]","growth inhibition [6, 8]",growth inhibition ([6]; at 50.0 µM)
CC1=NC2=NC(CCCC(=O)OCc3ccc(Cl)c(Cl)c3)=NC3=CC=CC(=N1)N32,9%,54%,61.1%,17%,52%,31.1%,5%,60%,67.7%,6%,46%,41%,1%,38%,7.65%,5%,58%,63.1%
COc1ccc2c(c1)CC[C@@H]1[C@@H]2CC[C@]2(C)/C(=N/OCCN3CCCCC3)CC[C@@H]12,60%,97% (active),76.3% (active),56%,98% (active),71.2% (active),33%,97% (active),86.8% (active),20%,96% (active),78.7% (active),33%,98% (active),79.8% (active),80% (active),98% (active),83% (active)
O=C(CNC(=O)c1ccccc1)NNc1ccccc1,16%,62%,86.7% (active),4%,65%,71.2% (active),8%,67%,32.8%,3%,68%,48.8%,7%,89% (active),32.5%,30%,93% (active),86.9% (active)
Cc1ccc(NC(=O)c2cc3ccccc3c(N=Nc3cc(S(=O)(=O)O)ccc3O)c2O)c(C)c1,33%,85% (active),71.8% (active),33%,84% (active),52.3%,56%,92% (active),78.7% (active),29%,43%,59.9%,50%,92% (active),82.8% (active),57%,87% (active),80.8% (active)
CCCCCCCCCCCCCCCCNc1ccn(C2CC(OP(=O)(O)OCC3OC(n4cc(CC)c(=O)[nH]c4=O)CC3O)C(CO)O2)c(=O)n1 (configuration not stated),73% (active),97% (active),41.8%,26%,97% (active),12.8%,94% (active),97% (active),58%,7%,64%,39.5%,-19%,92% (active),11.8%,59%,87% (active),16.3%
CCOC(=O)c1ccc([N+](=O)[O-])o1,5%,24%,94.4% (active),4%,11%,53.1%,3%,14%,66.1%,-1%,11%,28.3%,7%,49%,91% (active),2%,30%,83.7% (active)
O=C(CCSCCC(=O)NNc1ccccc1)NNc1ccccc1,4%,32%,24.4%,-1%,28%,3.5%,4%,37%,20.4%,6%,23%,23.4%,7%,44%,-14.7%,15%,58%,35.9%
CCC(=O)OCN1C(=O)C=CC1=O,11%,99% (active),99% (active),3%,100% (active),99.3% (active),-4%,100% (active),99.2% (active),14%,99% (active),98.9% (active),10%,100% (active),99.3% (active),20%,99% (active),99% (active)
CCC[CH2][Sn]([CH2]CCC)([O]C(=O)c1cc(F)cc(F)c1)[O]C(=O)c1cc(F)cc(F)c1,54%,54%,22.4%,26%,26%,52.4%,65%,65%,16.4%,18%,18%,36.2%,21%,21%,67.7%,21%,21%,68.1%
